Source: PubChem BioAssay (NCATS)
Results filed as inconclusive are left out. Calls of active or inactive are those of the source. Unless noted, calls follow the shape of the dose curve; as a rule, active = well fitted curve in the direction sought with a large enough effect; inconclusive = small, poorly fitted or top-dose-only effect, or another doubt; inactive = no such curve, though single readings can be large; an effect the other way counts as inactive or inconclusive.

Experiments:
MKL-2 = assay: qHTS assay to identify novel small-molecules to repurpose for Merkel cell carcinoma treatment (AID 1296009); conditions: MCC and control cell lines, CellTiter-Glo viability, 72 h; series mostly up to 46 µM; also: nearly all actives have a fitted effect of over 60% in size
In short: (§1)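 Cells exposed to NPC (8-point) and MIPE (11-point) compound dilutions for 72 hr at 37 degree celsius; viability read by CellTiter-Glo luminescence, normalized to no-cell and DMSO in-plate controls.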

NIH3T3 = assay: as above; conditions: MCC and control cell lines, CellTiter-Glo viability, 72 h; at 44.8 µM (top of the series) unless noted
In short: as §1

UISO = assay: as above; conditions: MCC and control cell lines, CellTiter-Glo viability, 72 h; series mostly up to 46 µM
In short: as §1

WaGa = assay: as above; conditions: MCC and control cell lines, CellTiter-Glo viability, 72 h; series mostly up to 46 µM
In short: as §1

C33A = assay: Primary qHTS to identify gynecologic anti-cancer compounds using libraries of approved drugs and bioactive compounds (AID 1345084); conditions: Gynecologic cancer cell panel viability, ATPlite luminescence, 48 h; series mostly up to 57.5 µM; also: % is scaled to controls: 0 for no effect and ±100 for the full control effect; nearly all actives have a fitted effect of over 55% in size
In short: (§2)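 Measured: luminescence after ATPlite addition (15 min, RT). Exposure: 48 h, 37 C, 5% CO2.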

CASKI = assay: as above; conditions: Gynecologic cancer cell panel viability, ATPlite luminescence, 48 h; series mostly up to 57.5 µM
In short: as §2

Es-2 = assay: as above; conditions: Gynecologic cancer cell panel viability, ATPlite luminescence, 48 h; series mostly up to 57.5 µM
In short: as §2

HeLa = assay: as above; conditions: Gynecologic cancer cell panel viability, ATPlite luminescence, 48 h; series mostly up to 57.5 µM
In short: as §2

Hek293T = assay: as above; conditions: Gynecologic cancer cell panel viability, ATPlite luminescence, 48 h, control line for the selectivity index; series mostly up to 57.5 µM
In short: as §2

JEG-3 = assay: as above; conditions: Gynecologic cancer cell panel viability, ATPlite luminescence, 48 h; series mostly up to 57.5 µM
In short: as §2

OV90 = assay: as above; conditions: Gynecologic cancer cell panel viability, ATPlite luminescence, 48 h; series mostly up to 57.5 µM
In short: as §2

PA-1 = assay: as above; conditions: Gynecologic cancer cell panel viability, ATPlite luminescence, 48 h; series mostly up to 57.5 µM
In short: as §2

SKOV3 = assay: as above; conditions: Gynecologic cancer cell panel viability, ATPlite luminescence, 48 h; series mostly up to 57.5 µM
In short: as §2

Tov-21-G = assay: as above; conditions: Gynecologic cancer cell panel viability, ATPlite luminescence, 48 h; series mostly up to 57.5 µM
In short: as §2

Tov112D = assay: as above; conditions: Gynecologic cancer cell panel viability, ATPlite luminescence, 48 h; series mostly up to 57.5 µM
In short: as §2

[1] = Drug repurposing screens with cells derived from glioblastoma tumor samples (AID 1345199); conditions: GBM patient neurospheres viability, ATP luminescence, 48 h; also: nearly all actives have a fitted effect of over 40% in size; also: potency is read from the fitted curve at half-maximal effect; as to activity, negative = cell killing: % is scaled to controls: 0 for no effect and ±100 for the full control effect
In short: (§3)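 Four patient lines of CD133+ GBM neurospheres were screened at several concentrations; hits were retested in those lines plus three slower-growing GBM lines, using 48-hour treatment and ATP-based viability.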

astro = assay: as above; conditions: viability, ATP luminescence, 48 h; series mostly up to 45.9 µM
In short: as §3

[2] = target: Nuclear receptor subfamily 1 group I member 2 (Rattus norvegicus) (UniProt Q9R1A7); assay: qHTS assay for small molecule activators of the rat pregnane X receptor (rPXR) signaling pathway (AID 651751; call rule not given here; also: 0% is about no effect); conditions: rPXR reporter cells, luciferase (One-Glo), 24 h
[3] = qHTS assay for small molecule activators of the human pregnane X receptor (PXR) signaling pathway (AID 720659; call rule not given here; also: 0% is about no effect); conditions: DPX-2 HepG2 CYP3A4-luciferase, 24 h; series mostly up to 92.3 µM
CAOV3 = assay: Primary qHTS to identify gynecologic anti-cancer compounds using libraries of approved drugs and bioactive compounds (AID 1345084); conditions: Gynecologic cancer cell panel viability, ATPlite luminescence, 48 h; series mostly up to 57.5 µM; also: % is scaled to controls: 0 for no effect and ±100 for the full control effect; nearly all actives have a fitted effect of over 55% in size
In short: as §2

[4] = at 45.9 µM (top of the series), tumour line B
[5] = at 45.9 µM (top of the series), tumour line D
[6] = at 46 µM (top of the series), tumour line A

Nuclear receptor subfamily 1 group I member 2 (Rattus norvegicus), sequence (Q9R1A7 whole entry, looked up): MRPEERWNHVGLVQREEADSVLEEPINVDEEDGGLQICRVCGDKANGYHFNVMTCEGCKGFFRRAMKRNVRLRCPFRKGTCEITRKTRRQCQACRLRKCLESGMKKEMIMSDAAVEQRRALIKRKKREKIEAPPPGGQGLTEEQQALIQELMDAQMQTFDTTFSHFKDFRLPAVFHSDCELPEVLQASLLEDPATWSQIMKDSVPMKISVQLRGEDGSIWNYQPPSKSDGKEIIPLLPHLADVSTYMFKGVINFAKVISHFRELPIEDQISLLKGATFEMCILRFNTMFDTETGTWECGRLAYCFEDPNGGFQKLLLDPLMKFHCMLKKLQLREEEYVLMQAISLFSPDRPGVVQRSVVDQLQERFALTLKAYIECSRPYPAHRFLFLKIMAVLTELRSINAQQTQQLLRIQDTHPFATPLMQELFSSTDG

CC(C)NC(C)C
inactive: Potency (MKL-2) | outcome (NIH3T3) | Potency (UISO) | Potency (WaGa) | Potency (C33A) | outcome (CASKI) | Potency (Es-2) | Potency (HeLa) | outcome (Hek293T) | outcome (JEG-3) | Potency (OV90) | Potency (PA-1) | outcome (SKOV3) | Potency (Tov-21-G) | Potency (Tov112D) | activity, negative = cell killing [1, 4] 6.4% | activity, negative = cell killing [1, 5] 4.87% | activity, negative = cell killing [1, 6] 1.87% | Potency (astro) | max response [2] 7.26% | outcome [3]

c1ccc(N2CCNCC2)cc1
inactive: Potency (MKL-2) | outcome (NIH3T3) | Potency (UISO) | Potency (WaGa) | Potency (C33A) | outcome (CAOV3) | outcome (CASKI) | Potency (Es-2) | Potency (HeLa) | outcome (Hek293T) | outcome (JEG-3) | Potency (OV90) | Potency (PA-1) | outcome (SKOV3) | Potency (Tov-21-G) | Potency (Tov112D)

O=c1[nH]c2ccccc2n1C1CCNCC1
inactive: Potency (MKL-2) | outcome (NIH3T3) | Potency (UISO) | Potency (WaGa) | Potency (C33A) | outcome (CAOV3) | outcome (CASKI) | Potency (Es-2) | Potency (HeLa) | outcome (Hek293T) | outcome (JEG-3) | Potency (OV90) | Potency (PA-1) | outcome (SKOV3) | Potency (Tov-21-G) | Potency (Tov112D)

c1ccc(CN2CCNCC2)cc1
inactive: Potency (MKL-2) | Potency (UISO) | Potency (WaGa) | Potency (C33A) | outcome (CAOV3) | outcome (CASKI) | Potency (Es-2) | Potency (HeLa) | outcome (Hek293T) | outcome (JEG-3) | Potency (OV90) | Potency (PA-1) | outcome (SKOV3) | Potency (Tov-21-G) | Potency (Tov112D) | activity, negative = cell killing ([1]; at 194 µM (top of the series), tumour line B) 7.52% | activity, negative = cell killing ([1]; at 194 µM (top of the series), tumour line D) -7.34%
active: Potency ([1]; tumour line A) 126 µM

CCC(CC)(CNC(=O)CCCO)c1cccc(OC)c1
inactive: Potency (MKL-2) | outcome (NIH3T3) | Potency (UISO) | Potency (WaGa) | Potency (C33A) | outcome (CASKI) | Potency (Es-2) | Potency (HeLa) | outcome (Hek293T) | outcome (JEG-3) | Potency (OV90) | Potency (PA-1) | outcome (SKOV3) | Potency (Tov-21-G) | Potency (Tov112D)

O=C1OC(c2ccc(O)c(S(=O)(=O)O)c2)(c2ccc(O)c(S(=O)(=O)O)c2)c2c(Br)c(Br)c(Br)c(Br)c21
inactive: Potency (MKL-2) | outcome (NIH3T3) | Potency (UISO) | Potency (WaGa) | Potency (C33A) | outcome (CAOV3) | outcome (CASKI) | Potency (Es-2) | Potency (HeLa) | outcome (Hek293T) | outcome (JEG-3) | Potency (OV90) | Potency (PA-1) | outcome (SKOV3) | Potency (Tov-21-G) | Potency (Tov112D) | activity, negative = cell killing [1, 4] -1.68% | activity, negative = cell killing [1, 5] 0.706% | activity, negative = cell killing [1, 6] -10.6% | Potency (astro)

C[C@]12CC[C@@H]3c4ccc(OC(=O)N(CCCl)CCCl)cc4CC[C@H]3[C@@H]1CC[C@@H]2OP(=O)(O)O
inactive: Potency (MKL-2) | Potency (UISO) | Potency (WaGa) | Potency (C33A) | outcome (CAOV3) | outcome (CASKI) | Potency (Es-2) | Potency (HeLa) | outcome (Hek293T) | outcome (JEG-3) | Potency (OV90) | Potency (PA-1) | outcome (SKOV3) | Potency (Tov-21-G) | Potency (Tov112D) | activity, negative = cell killing [1, 4] -5.05% | activity, negative = cell killing [1, 5] -6.53%

CCC(C)C(C)(COC(N)=O)COC(N)=O (configuration not stated)
inactive: Potency (MKL-2) | outcome (NIH3T3) | Potency (UISO) | Potency (WaGa) | Potency (C33A) | outcome (CAOV3) | outcome (CASKI) | Potency (Es-2) | Potency (HeLa) | outcome (Hek293T) | outcome (JEG-3) | Potency (OV90) | Potency (PA-1) | outcome (SKOV3) | Potency (Tov-21-G) | Potency (Tov112D)

Nc1ccc([As](=O)(O)O)cc1
inactive: Potency (MKL-2) | outcome (NIH3T3) | Potency (UISO) | Potency (WaGa) | Potency (C33A) | outcome (CASKI) | Potency (Es-2) | Potency (HeLa) | outcome (Hek293T) | outcome (JEG-3) | Potency (OV90) | Potency (PA-1) | Potency (Tov-21-G) | Potency (Tov112D) | activity, negative = cell killing [1, 4] -5.35% | activity, negative = cell killing [1, 5] -5.12% | activity, negative = cell killing [1, 6] -21.8% | max response [2] 3.51% | outcome [3]

COc1cccc([C@@]2(O)CCCC[C@@H]2CN(C)C)c1
inactive: Potency (MKL-2) | outcome (NIH3T3) | Potency (UISO) | Potency (WaGa) | Potency (C33A) | outcome (CAOV3) | outcome (CASKI) | Potency (Es-2) | Potency (HeLa) | outcome (Hek293T) | outcome (JEG-3) | Potency (OV90) | Potency (PA-1) | outcome (SKOV3) | Potency (Tov-21-G) | Potency (Tov112D) | activity, negative = cell killing [1, 4] -5.81% | activity, negative = cell killing [1, 5] 6.21% | activity, negative = cell killing [1, 6] -29.2% | Potency (astro)

CC(C)(C)NCC(O)c1cc(Cl)c(N)c(C(F)(F)F)c1 (configuration not stated)
inactive: Potency (MKL-2) | outcome (NIH3T3) | Potency (UISO) | Potency (WaGa) | Potency (C33A) | outcome (CAOV3) | outcome (CASKI) | Potency (Es-2) | Potency (HeLa) | outcome (Hek293T) | outcome (JEG-3) | Potency (OV90) | Potency (PA-1) | outcome (SKOV3) | Potency (Tov-21-G) | Potency (Tov112D) | activity, negative = cell killing [1, 4] -7.42% | activity, negative = cell killing [1, 5] -9.1% | Potency (astro)

C#CC(O)(C=CCl)CC (configuration not stated)
inactive: Potency (MKL-2) | outcome (NIH3T3) | Potency (UISO) | Potency (WaGa) | Potency (C33A) | outcome (CAOV3) | outcome (CASKI) | Potency (Es-2) | Potency (HeLa) | outcome (Hek293T) | outcome (JEG-3) | Potency (OV90) | Potency (PA-1) | outcome (SKOV3) | Potency (Tov-21-G) | Potency (Tov112D)

CC(=O)C1CCOC1=O (configuration not stated)
inactive: Potency (MKL-2) | outcome (NIH3T3) | Potency (UISO) | Potency (WaGa) | Potency (C33A) | outcome (CAOV3) | outcome (CASKI) | Potency (Es-2) | Potency (HeLa) | outcome (Hek293T) | outcome (JEG-3) | Potency (OV90) | Potency (PA-1) | outcome (SKOV3) | Potency (Tov-21-G) | Potency (Tov112D)

C[C@H]1[C@@H]2Cc3ccc(O)cc3[C@@]1(C)CCN2C
active: Potency ([1]; tumour line A) 112 µM
inactive: Potency (MKL-2) | outcome (NIH3T3) inactive [at 231 µM] | Potency (UISO) | Potency (WaGa) | Potency (C33A) | outcome (CASKI) | Potency (Es-2) | Potency (HeLa) | outcome (Hek293T) | outcome (JEG-3) | Potency (PA-1) | outcome (SKOV3) | Potency (Tov-21-G) | Potency (Tov112D) | activity, negative = cell killing ([1]; at 231 µM (top of the series), tumour line B) -0.237% | activity, negative = cell killing ([1]; at 231 µM (top of the series), tumour line D) -19.7% | Potency (astro)
